Bioassay records (PubChem BioAssay)
An excerpt weighted towards active compounds, which were near 3.4% of everything screened.
GAA850 FXN act – FXN promoter activators, primary screen, cell-based, luciferase luminescence, HEK293 lucGAA850 | HEK293 lucGAA850 FXN promoter luciferase reporter, 24 h; percent of 10 µM SAHA response | activation, % at 6 µM | actives 0.56% (n = 360,000) | AID 540364, 2011;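 active = activation above the average of all compounds screened plus 3 SD, cutoff fixed separately per campaign, cut at about 7.5% in these data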;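 note: 0% = DMSO wells and 100% = 10 µM SAHA wells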
AI-2 QS mod – Vibrio harveyi AI-2 quorum sensing modulators, primary screen, JMH597 strain, luminescence/OD600 ratio. Vibrio harveyi JMH597 AI-2 luminescence/OD600 ratio, 9 h; active compounds read low; strain lacks LuxN and CqsS sensors; 0 = neutral-control median. activity change, % at 7.5 µM. actives 0.4% (n = 300,000); in the data active = activity change below about -75%, passing the limit was not always enough; inconclusive = no clear call, values can overlap the other calls;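 note: luminescence divided by OD600 gain over 9 h not by final OD600 alone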
PG9 Ab binder – binders of HIV-1 gp120 antibody PG9, primary screen, biochemical, TR-FRET; HIV-1 gp120 / PG9 antibody interaction; AID 624416, 2012; TR-FRET gp120-PG9 antibody binding; actives 0.43% (n = 360,000); inhibition, % at 6.7 µM; in the data active = inhibition above about 8.5%
HSF1 inh – HSF1 inhibitors in luciferase reporter cells, primary screen, cell-based, NIH3T3, luminescence; activity change, negative = inhibition, % at 7.5 µM (by protocol); actives 0.77% (n = 300,000); NIH3T3-HGL HSE-luciferase, MG132-induced, luminescence 8 h; active compounds read low; AID 2098, 2009;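 active = more than half of replicate wells show activity change below -50%, luminescence cut by over half; inconclusive = some wells, but at most half, below -50%; inactive = no replicate well below -50%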;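 note: luciferase reports HSF-1 transcriptional activity via heat shock element; 0% = median of DMSO wells and -100% = zero luminescence signal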
HSP90 refold inh – HSP90 inhibitors, primary screen, cell lysate, luminescence | actives 0.91% (n = 290,000) | Rabbit reticulocyte lysate, luciferase refolding luminescence, 3 h | inhibition, % at 5.6 µM | AID 1789, 2009 | Heat shock protein HSP 90 (rabbit reticulocyte lysate; luciferase refolding);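 active = inhibition above the screen-wide mean plus 3 SD, computed separately per campaign, cut at about 16% in these data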;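 note: 0% = DMSO wells and 100% = 60 µM geldanamycin wells; inhibitors lower the luminescence because luciferase stays unfolded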
SMARCA2 act – SMARCA2 (BRM) function activators, primary screen, cell-based, luminescence, high throughput; MG213 cells, MMTV-luciferase reporter, dexamethasone, overnight; AID 652017, 2013; activation, % at 9.1 µM; actives 1% (n = 370,000); in the data active = activation above about 7.8%;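 note: 0% = vehicle wells and 100% = reference activator wells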
JMH597 growth rt – Vibrio harveyi growth inhibition, confirmation, counter-screen for AI-2 quorum sensing project, JMH597 strain, OD600 absorbance | growth inhibition, % at 7.5 µM | 9 h; lacks LuxN and CqsS sensors | shares compounds with AI-2 QS mod | actives 1% (n = 750) | AID 2726, 2010;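 active = every replicate shows growth inhibition above 50%; inconclusive = at least half, but not all, replicates pass that cutoff; inactive = fewer than half of replicates pass it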
BB721 const-QS lum – luminescence inhibition in constitutive-on V. harveyi, confirmation, counter-screen for LuxS inhibitor project, strain BB721, luminescence readout; shares compounds with AI-2 QS mod; Vibrio harveyi BB721 luminescence, 9 h; inhibition, % at 7.5 µM; actives 95% (n = 750); AID 2727, 2010;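 active = inhibition above about 80% in every replicate, not just on average, limit read from the data; inconclusive = at least half of replicates past the limit, but not all; inactive = fewer than half of replicates past the limit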
BB721 growth – growth inhibition of V. harveyi BB721, confirmation, cytotoxicity control for AI-2 quorum sensing inhibitors, strain BB721, absorbance OD600; shares compounds with AI-2 QS mod; growth inhibition, % at 7.5 µM; actives 3% (n = 750); Vibrio harveyi BB721 growth, 9 h;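 active = every replicate shows growth inhibition above 50%; inconclusive = at least half but not all replicates above 50% inhibition; inactive = under half of replicates above 50% inhibition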
JMH597 AI-2 mod – Vibrio harveyi AI-2 signaling luminescence modulation – JMH597 strain, confirmation | shares compounds with AI-2 QS mod | Vibrio harveyi JMH597 AI-2 quorum sensing luminescence, 9 h; luxN and CqsS knockout, AI-2 only | inhibition, % at 7.5 µM | actives 97% (n = 750);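 active = every replicate shows more than 75% inhibition of signal versus neutral control wells; inconclusive = half to three quarters of replicates exceed 75% inhibition; inactive = fewer than half of replicates exceed 75% inhibition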
Numbers without * were called inactive; ? = inconclusive; nt = not tested or not shown.

SMILES	GAA850 FXN act	AI-2 QS mod	PG9 Ab binder	HSF1 inh	HSP90 refold inh	SMARCA2 act	JMH597 growth rt	BB721 const-QS lum	BB721 growth	JMH597 AI-2 mod
CC1(C)CC(=O)N(CC(=O)N2CCN(c3cccc(C(F)(F)F)c3)CC2)c2ccccc2S1(=O)=O	nt	nt	nt	nt	nt	-7	nt	nt	nt	nt
O=C(Nc1cc(S(=O)(=O)N2CCOCC2)ccc1N1CCCC1)c1ccccc1C(F)(F)F	nt	nt	0	nt	nt	-2	nt	nt	nt	nt
CCn1cc(C(=O)NC2CCCCCC2)c(=O)c2ccc(C)nc21	2	-2	-2	0	-5	4	nt	nt	nt	nt
COc1ccc(NC(=O)C2c3ccccc3OCC(=O)N2Cc2cccnc2)cc1 (stereo not drawn)	nt	nt	-1	nt	nt	-4	nt	nt	nt	nt
COCCNC(=O)C1(C)CCCN(Cc2csc(-c3ccc(Cl)cc3)n2)C1 (stereo not drawn)	-4	nt	nt	nt	nt	nt	nt	nt	nt	nt
CCc1sc(C(=O)Nc2ncccc2C)cc1C	3	15	0	-1	-3	-2	nt	nt	nt	nt
Cc1cccc(-c2nsc(SCC(=O)N3CCCC3)n2)c1	2	21	1	24	4	6	nt	nt	nt	nt
CC(CNC(=O)c1cc(COc2c(F)cccc2F)on1)Oc1cccnc1 (stereo not drawn)	0	-91*	-2	-4	3	-2	25	94*	20	96*
Nc1cccc(C(=O)Nc2cccc3ncccc23)c1	2	?	1	4	-7	-2	2	5	17	-3
Cc1cccc2sc(NC(=O)CN3C(=O)c4ccccc4C3=O)nc12	1	-84*	-1	-1	-3	-3	4	94*	-19	97*
Cc1cc(C)cc(OCC(=O)O/N=C(\N)c2cccnc2)c1	0	-96*	0	4	-1	-3	0	98*	-32	98*
c1ccc(CSc2nnc(-c3cccs3)o2)cc1	7	-90*	-2	15	0	0	-1	97*	-10	98*
Cc1nn(-c2ccccc2)c2sc(C(=O)NCCc3ccc(Cl)cc3)cc12	nt	nt	nt	nt	nt	-6	nt	nt	nt	nt
COc1ccc(N2CCN(CCNS(=O)(=O)c3c(C(C)C)cc(C(C)C)cc3C(C)C)CC2)cc1	nt	nt	nt	nt	nt	-6	nt	nt	nt	nt
Cc1ccc(C)c(NC(=O)c2cccc3c2-c2ccccc2C3=O)c1	nt	nt	nt	nt	nt	2	nt	nt	nt	nt
C=CCN(CC=C)C[C@@H]1CSCCS(=O)(=O)N1	nt	nt	0	nt	nt	-5	nt	nt	nt	nt
CSc1ncccc1C(=O)OCC(=O)Nc1ccc(S(=O)(=O)N2CCCC2)cc1	2	-92*	1	0	-3	-1	49	98*	43	99*
Cc1ccc(CN(C)C(=O)c2cc(COc3cccc(C(F)(F)F)c3)on2)o1	3	-81*	0	-5	2	-1	65*	95*	87*	96*
COc1cccc(Cn2cc(COC(=O)N(C)Cc3ccccc3)nn2)c1	nt	nt	nt	nt	nt	-2	nt	nt	nt	nt
O=C(COC(=O)Cc1ccc2c(c1)OCCO2)Nc1ccc(S(=O)(=O)N2CCCC2)cc1	-1	-92*	1	1	1	-1	57	96*	-35	97*
CC1(C(=O)Nc2ccc(Cl)c(Cl)c2)CCN1Cc1ccccc1OC(F)F (stereo not drawn)	0	nt	-2	nt	nt	-1	nt	nt	nt	nt
Nn1c(SCc2ccc([N+](=O)[O-])cc2)nc2ccccc2c1=O	4	-97*	-2	20	2	2	-8	97*	-1	97*
Cc1ccc(CNC(=O)CSc2ccc(-c3cccs3)nn2)cc1	-3	24	4	10	0	-1	nt	nt	nt	nt
CN(C)S(=O)(=O)c1ccc(NC(=O)CN2CCc3ccccc32)cc1	1	-92*	-1	13	0	-3	-17	96*	-8	97*
O=C(CSc1nnc(-c2cccnc2)n1Cc1ccco1)Nc1ccc(Cl)cc1	nt	nt	nt	nt	nt	-3	nt	nt	nt	nt
SMILES	GAA850 FXN act	AI-2 QS mod	PG9 Ab binder	HSF1 inh	HSP90 refold inh	SMARCA2 act	JMH597 growth rt	BB721 const-QS lum	BB721 growth	JMH597 AI-2 mod
Cc1ccc(O)c(NC(=O)CSc2ccc(Cl)cc2)c1	3	-87*	0	112	0	-2	12	93*	5	95*
N#Cc1nc(-c2ccccc2F)oc1NCc1ccccc1	0	-90*	2	0	-2	-2	-20	96*	-2	97*
COc1ccc(Oc2cn[nH]c2-c2ccc(O)cc2O)cc1	0	-90*	-2	nt	-3	1	?	97*	?	98*
CC(C)OC(=O)c1ccc(NC(=O)CSc2nc3ncccc3[nH]2)cc1	4	-85*	0	10	-1	0	27	96*	22	98*
CC(C)c1[nH]nc2c1C(c1ccc3c(c1)OCO3)NC2=O (stereo not drawn)	nt	nt	0	nt	nt	0	nt	nt	nt	nt
O=C(CN1C(=O)c2ccccc2S1(=O)=O)Nc1ccc(S(=O)(=O)N2CCCC2)cc1	0	-95*	0	1	0	-2	13	98*	29	98*
COc1ccc(NC(=O)C2Cc3c(-c4cccc(NC(C)=O)c4)ccnc3O2)cn1 (stereo not drawn)	-3	nt	1	nt	nt	-3	nt	nt	nt	nt
Cc1cccc(NCc2nc(-c3ccccc3)no2)c1	2	?	-5	5	0	1	12	96*	-11	98*
CCC1(c2ccc(F)cc2)NC(=O)N(CC(=O)NCc2ccc(F)cc2)C1=O (stereo not drawn)	4	-39	-1	-9	-2	-4	nt	nt	nt	nt
COc1cccc(OCc2cc(C(=O)NCc3ccc4c(c3)OCO4)no2)c1	3	?	1	17	0	-3	56	92*	?	96*
Cc1ccc(-n2c(SCC(=O)Nc3ccc4c(c3)OCCO4)nnc2-c2ccccn2)cc1	nt	nt	nt	nt	nt	-4	nt	nt	nt	nt
Cc1ccccc1C(=O)Nc1ccc(S(=O)(=O)NCC2CCCO2)cc1 (stereo not drawn)	2	nt	0	nt	nt	-3	nt	nt	nt	nt
